High-throughput results: PubChem BioAssay, National Center for Advancing Translational Sciences (NCATS)
The list is not random: actives were taken first. Their share in the collection is about 10%.
G9a block: inhibitors of human histone lysine methyltransferase G9a; G9a H3K9 monomethylation, AlphaScreen, 2 h; 350,000 tested, 8.8% active; Potency, µM (highest dose often 102 µM), for inactives: at the highest dose activity, negative = inhibition, hits mostly inhibitors; Q96KQ7; also: potency is read from the fitted curve at half-maximal effect; nearly all actives have a fitted effect of over 75% in size
Target sequence (Q96KQ7 913-1193 limits assumed): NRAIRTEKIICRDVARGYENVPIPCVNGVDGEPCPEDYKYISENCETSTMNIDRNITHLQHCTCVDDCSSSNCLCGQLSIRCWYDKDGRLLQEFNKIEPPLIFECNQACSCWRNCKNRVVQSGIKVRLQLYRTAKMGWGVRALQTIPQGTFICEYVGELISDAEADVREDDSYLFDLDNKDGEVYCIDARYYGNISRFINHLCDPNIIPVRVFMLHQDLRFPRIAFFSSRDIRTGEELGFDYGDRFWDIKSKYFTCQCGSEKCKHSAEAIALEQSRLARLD
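Using a bead-based AlphaScreen, monomethylated H3K9 product from 2 h room-temperature reactions (G9a 20 nM, peptide 500 nM, SAM 20 uM) was detected with 0.5 ug/mL rabbit anti-H3K9me1 antibody.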
Sfp inh: inhibitors of Bacillus subtilis Sfp phosphopantetheinyl transferase. Q9F4F7. Biochemical Sfp PPTase activity, qHTS. Potency, µM, without a hit: largest response in the series, negative = inhibition, hits mostly inhibitors. 310,000 tested, 3.5% active. AID 1490;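 also: the enzyme is Sfp with the accession as filed and its product quenches rhodamine fluorescence; potency is read from the fitted curve at half-maximal effect; 0% = enzyme reaction without inhibitor and -100% = no enzyme wells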
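With Hepes-Na pH 7.6 buffer containing 10 mM MgCl2, Sfp (15 nM) modified BHQ-2-YbbR (12.5 uM) using rhodamine-CoA (5 uM). Two reads 30 minutes apart at 525/598 nm yielded each well's rate.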
MmCpn inh: M. maripaludis TRiC chaperonin inhibition | AID 504842 | Potency, µM (top dose mostly 76.9 µM), without a hit: top-dose activity, negative = inhibition, most hits filed as inhibitors | 330,000 tested, 0.031% active | purified Mm-Cpn ATPase, ADP Transcreener TR-FRET; also: potency is read from the fitted curve at half-maximal effect; nearly all actives have a fitted effect of over 80% in size
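TR-FRET (320 nm excitation; 590 and 665 nm emission) reports ADP made from 10 uM ATP by 25 nM enzyme; compounds were preincubated 10 min, reaction run 30 min, both at 37°C.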
CCT chaperon mod: changes cytosolic chaperonin activity. activity change, % (test concentration not listed), hits read low. purified chaperonin ATPase assay, HTRF ADP detection, 30 min. 360,000 tested, 0.3% active; in the data active = activity change below about -30%
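TRiC at 40 or 20 nM final (batch-dependent) in 30 mM Tris pH 7.4, 100 mM KCl, 5 mM MgCl2, 1 mM DTT, with compound at single 76 uM and 10 uM ATP, 30 min at 37 deg C. ADP detected by HTRF Transcreener, 665/615 ratio.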
VDR inh: vitamin D3 receptor (human) inhibition; P11473; VDR-SRC2-3 peptide fluorescence polarization, 2 h; Potency, µM, inactives show max response, negative = inhibition, hits mostly inhibitors; 400,000 tested, 0.93% active; also: potency is read from the fitted curve at half-maximal effect
Target sequence (P11473 whole entry, looked up): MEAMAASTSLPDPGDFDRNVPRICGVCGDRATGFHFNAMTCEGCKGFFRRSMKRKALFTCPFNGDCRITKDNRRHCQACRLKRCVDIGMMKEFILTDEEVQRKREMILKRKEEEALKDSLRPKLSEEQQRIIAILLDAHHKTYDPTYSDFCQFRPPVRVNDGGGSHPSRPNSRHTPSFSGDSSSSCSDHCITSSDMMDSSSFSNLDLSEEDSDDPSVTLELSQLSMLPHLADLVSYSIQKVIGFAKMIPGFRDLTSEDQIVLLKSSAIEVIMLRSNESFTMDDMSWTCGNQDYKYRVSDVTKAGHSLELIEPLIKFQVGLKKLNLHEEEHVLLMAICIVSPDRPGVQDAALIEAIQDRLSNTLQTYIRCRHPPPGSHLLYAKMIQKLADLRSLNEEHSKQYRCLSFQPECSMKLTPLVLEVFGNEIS
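Reagent solutions, kept cold and dark, are dispensed first; compounds are then pinned in at 23 nl, plates briefly spun, and incubated 2 h at ambient temperature. Inhibition of VDR–SRC2-3 peptide binding is read by fluorescence polarization.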
PLK1 PBD block: blocks phosphopeptide binding to human PLK1 polo-box domain | Plk1 PBD binding of FITC phosphopeptide, fluorescence polarization | P53350 | 360,000 tested, 2.8% active | Potency, µM, without a hit: max response, negative = inhibition, most hits filed as inhibitors; also: potency is read from the fitted curve at half-maximal effect; series mostly up to about 57 µM; nearly all actives have a fitted effect of over 65% in size
* marks the source's active call; other numbers are inactive results; ? = inconclusive; . = no result shown; ! = not confirmed by another sample; [ ] = another dose, or the depositor's remark. Unless noted, calls follow the shape of the dose curve; as a rule, active = well fitted curve in the direction sought with a large enough effect; inconclusive = small, poorly fitted or top-dose-only effect, or another doubt; inactive = no such curve, though single readings can be large; an effect the other way counts as inactive or inconclusive. Unless noted, % is scaled to controls: 0 for no effect and ±100 for the full control effect.

SMILES | G9a block | Sfp inh | MmCpn inh | CCT chaperon mod | VDR inh | PLK1 PBD block
CCOC(=O)c1c(NC(=O)c2ccc(S(=O)(=O)N3CCC(C)CC3)cc2)sc2c1CCN(C)C2 | -24%[59 µM] | . | . | . | 5% | .
O=C(Nc1nc(-c2ccc(F)cc2)cs1)c1ccc(N2C(=O)CCC2=O)cc1 | ? | 0% | 1% | -6 | 4% | 1%
Cc1ccc(-n2c(C)cc(/C=N/NC(=O)c3ccncc3)c2C)cc1C | 50µM* | 6% | 1% | -1 | ? | -4%
COc1ccc(OC)c(NC(=O)CSc2ccnc(=O)[nH]2)c1 | 8%[59 µM] | . | . | . | 1% | .
CC1=C(C(=O)O)N2C(=O)C(NC(=O)c3ccc(F)cc3)C2SC1 (configuration not stated) | 0.89µM* | . | -1% | 3 | -19% | 24µM*
O=C(CCCSc1ccccc1)Nc1nc(-c2ccccn2)cs1 | ? | -17% | 0% | 3 | ? | 21µM*
COc1ccc(C(=O)c2cn(Cc3ccc(F)cc3)c3c(F)cc(F)cc3c2=O)cc1 | 2%[59 µM] | . | . | . | 20% | .
C=CCC(C)(O)C#Cc1ccccc1 (configuration not stated) | . | 10% | . | . | 4% | .
COc1cccc(Cn2cnc3c(NS(=O)(=O)c4cc(Cl)ccc4Cl)c(C)c(C)cc32)c1 | 8.9µM* | -6% | 1% | 0 | -15% | -2%
c1csc(-c2nc(NCC3CCCO3)c3ccccc3n2)c1 (configuration not stated) | 15% | 3% | -4% | -1 | -19% | 4%
COc1ccccc1N1CCN(Cc2ccco2)CC1 | ? | -24% | -10% | -3 | -2% | -1%
CCSC1=N/C(=C\c2ccc(C(=O)O)cc2)C(=O)S1 | ? | ? | 11% | -3 | -6% | ?
Cc1ccc(C(=O)N/N=C\c2ccccn2)cn1 | 25% | 7.1µM* | -3% | -2 | -11% | -6%
Cc1cccc(C)c1NC(=O)c1cc(S(=O)(=O)N2CCc3ccccc3C2)ccc1F | 9%[59 µM] | . | . | . | 17% | .
CCC(=O)OCCNc1cc(Sc2nc3ccccc3[nH]2)c2nonc2c1[N+](=O)[O-] | 8.9µM* | 18µM* | -2% | -1 | ? | 1.2µM*
Cn1cnc([N+](=O)[O-])c1NCc1ccccc1 | . | 2% | 1% | 1 | -1% | 3%
CCC(=O)N1CCc2cc(Br)cc(S(=O)(=O)N3CCN(c4ccc(C)cc4)C(C)C3)c21 (configuration not stated) | 9%[59 µM] | . | . | . | -3% | .
COc1ccc(N(CC(=O)Nc2cc(C)cc(C)c2)S(=O)(=O)c2ccccc2[N+](=O)[O-])c(OC)c1 | ? | 6% | 1% | -3 | 0% | -7%
CCCC(=O)N(Cc1cc(=O)[nH]c2ccccc12)c1ccc(C)cc1C | ? | -7% | 0% | 0 | -3% | -7%
CCc1ccc2c(c1)c(N=NC1=NC(=O)CS1)c(O)n2C | 13µM* | -25% | 2% | -5 | 3% | -13%
Cc1ccc2c(c1)c1c3n2CCN=C3CCC1 | 18µM* | 4% | -5% | -2 | 25% | -7%
COc1ccccc1NC(=O)CSc1ncc2c(n1)-c1ccccc1N(Cc1ccccc1C)S2(=O)=O | 0%[59 µM] | . | . | . | -7% | .
COc1ccc(NC(=S)NCCc2c[nH]c3ccccc23)cc1 | 32%[59 µM] | 18% | 1% | 0 | -14% | -2%
N#Cc1ccc(C(=O)Nc2ccc(S(=O)(=O)NC3=NCCCCC3)cc2)cc1 | 50µM* | 1% | -1% | -1 | -8% | -2%
Cc1noc(NS(=O)(=O)c2ccc(NC(=O)COc3ccc(Cl)cc3Cl)cc2)c1C | -34%[2.33 µM] | 11% | 0% | 1 | -11% | ?
SMILES | G9a block | Sfp inh | MmCpn inh | CCT chaperon mod | VDR inh | PLK1 PBD block
COc1ccccc1CNCCCCCCNCCCCCCCCNCCCCCCNCc1ccccc1OC | 10µM*! | ? | . | . | -2% | .
Cc1ccc(/C(O)=C2\C(=O)C(=O)N(C)C2c2ccc([N+](=O)[O-])cc2)cc1 (configuration not stated) | 8%[0.501 µM] | 23% | 3% | -2 | ? | -3%
Cc1ccc2cc3c(N)c(C(=O)Nc4c(C)[nH]c(=O)[nH]c4=O)sc3nc2c1 | 10µM* | -6% | -6% | -2 | 1% | -5%
Cc1nc(Nc2ccccc2Br)c2nnn(Cc3ccccc3)c2n1 | . | -22% | 0% | -2 | -15% | -10%
COc1ccccc1N1CCN(C(=O)CSc2nnc(NC(=O)c3ccco3)s2)CC1 | 50µM* | 12% | 1% | -1 | -4% | -5%
CCc1nn(CCCC(=O)NCc2ccc(OC)c(OC)c2)c(=O)c2cc3occc3n12 | 9%[59 µM] | . | . | . | -11% | .
O=C(O)c1cccc(NC(=S)NC(=O)c2ccc(-c3ccc(Cl)cc3)o2)c1 | 45µM* | ? | 0% | 1 | -5% | ?
CCc1ccccc1NC(=O)Nc1nnc(N2CCCC2)s1 | -34%[59 µM] | . | . | . | 2% | .
CCOC(=O)c1cc(S(=O)(=O)N2CCN(c3ccccc3F)CC2)[nH]n1 | 16µM* | . | . | . | 1% | .
CCS(=O)(=O)c1ccc(O)c(Nc2cc(C)nc(SC)n2)c1 | -25%[59 µM] | . | . | . | 17% | .
O=[N+]([O-])c1ccc(N2CCN(S(=O)(=O)c3ccccc3)CC2)cc1 | -5% | -15% | 2% | 3 | 4% | -2%
COc1ccc(/C=C2/CCC(CN3CCOCC3)C2=O)cc1 (configuration not stated) | . | . | . | 0 | ? | 5.3µM*
COc1ccc(N2CCN(Cc3nc(N)nc(Nc4ccc(C)c(Cl)c4)n3)CC2)cc1 | 1.6µM* | -3% | 0% | 1 | 13% | -2%
COc1ccc(C(=O)Oc2ccc[nH]c2=O)cc1 | 50%[2.33 µM] | 6% | 1% | -1 | 12% | -8%
CCc1nc(Nc2ccc(F)cc2)c2oc3ccccc3c2n1 | 45µM* | -7% | -3% | -2 | 14% | 10%
CC(=O)Nc1sc2c(c1C(N)=O)CCCC2 | -1%[12.7 µM] | 30% | -3% | -1 | 4% | -10%
O=C(O)c1nn2c(c1Br)NC(c1ccccc1)CC2C(F)(F)F (configuration not stated) | ? | 19% | 1% | -2 | 6% | 1%
O=C(Nc1nc(-c2ccccc2)cs1)c1ccccc1NS(=O)(=O)c1ccc(F)cc1 | -14% | -3% | 0% | 1 | -11% | 27µM*
COC(=O)C1(C(=O)OC)CC2=CCC3C(=O)N(c4ccccc4)C(=O)C3C2Cc2ccccc2[C@@H]1C[N+](=O)[O-] (some centres not stated) | . | 4% | . | . | 6% | .
C(=N\N1CCN(c2ccccn2)CC1)/c1cccc2ccccc12 | 40µM* | ? | 1% | 1 | 7% | 3%
S=c1[nH]nc(COc2ccc3ccccc3c2)o1 | 0.89µM* | 0% | 1% | -4 | -11% | ?
CCCOc1cccc(C(=O)Nc2ccc(-c3nc4ccccc4s3)c(Cl)c2)c1 | ? | . | . | . | 9% | .
CCOCCn1c(N2CCCC2)nc2c1c(=O)n(C)c(=O)n2C | 71µM* | 37% | 2% | 1 | 3% | -4%
CN(C)S(=O)(=O)c1cccc(NC(=S)NC23CC4CC(CC(C4)C2)C3)c1 | 5% | 16% | -2% | 1 | 7% | -1%
COc1ccc(C(=O)O)cc1NC(=S)NC(=O)CSc1ccc(Cl)cc1 | -44% | -2% | 0% | 2 | -17% | -28%
COC(=O)CC1Oc2cc3oc4c5ccccc5oc(=O)c4c3cc2O1 (configuration not stated) | . | 5% | . | . | . | .
